From PubChem BioAssay AID1671194 (National Center for Advancing Translational Sciences (NCATS), 2021)
The whole screen tested about 140,000 compounds, of which about 240 (0.17%) were called active. Roughly 9% stayed inconclusive and do not appear here. This excerpt belongs to a sample that is enriched for actives. A number with no mark means an inactive call. Calls follow the shape of the dose curve; as a rule, active = well fitted inhibition curve with a large enough effect; inconclusive = small, poorly fitted or top-dose-only effect; inactive = no such curve, though single readings can be large or run the other way.

Assay: Primary qHTS assay for inhibitors of alpha-synuclein gene (SNCA) expression; also: nearly all actives have a fitted effect of over 45% in size
Settings: HEK-293 SNCA-luciferase knock-in, luminescence, 24 h; series mostly up to 57.2 µM; activity change, negative = inhibition: at the top concentration
Source text: Assay Submitter (PI): Daniel R. Scoles Ph.D.
Department of Neurology, University of Utah, Salt Lake City, Utah
Accumulation of alpha-synuclein is a main underlying pathological feature of Parkinson's disease (PD) and alpha-synucleinopathies, for which lowering expression of the alpha-synuclein gene (SNCA) is a potential therapeutic avenue. Using a cell-based luciferase reporter of SNCA expression we performed a quantitative high throughput screen (qHTS) of 155,885 compounds in dose response. The screening assay was generated using genome editing to insert the luciferase gene downstream and in frame of the SNCA gene in HEK-293 cells (1). A viability counterscreen using GF-AFC was used to eliminate cytotoxic and false positive compounds. After in silico analysis (clustering, removal of frequent hitter nuisance chemotypes), inhibitor compounds from the primary screen were selected for follow up and re-tested at 11-doses in the SNCA-luc cells (luciferase and GF-AFC confirmation), and in CMV-luc expressing cell line to flag general transcriptional repressors.
Described herein are the results of the primary screen for SNCA inhibitors; decrease in luciferase signal (inhibition of the SNCA gene expression) is the desired output for this assay.
1. Dansithong, W., Paul, S., Scoles, D. R., Pulst, S. M., and Huynh, D. P. (2015) Generation of SNCA Cell Models Using Zinc Finger Nuclease (ZFN) Technology for Efficient High-Throughput Drug Screening. PLoS ONE 10, e0136930.
SEQUENCE No. (e.g., 1, 2, 3, etc.); […] (e.g., Cells, Incubation, Reagent, etc.); VALUE; DESCRIPTION
1; Cells; 4 uL; Dispense 1500 HEK-293-SNCA-luc cells/well into Greiner 1536-well white / solid bottom tissue culture treated plate. The plate was covered with metal lids with gas-exchange holes.
2; Incubate; 24 hours; Incubate at 37C, 5% CO2, 95% RH.
3; Compounds; 23 nL; Compounds and controls were transferred via a Kalypsys Pin Tool (Wako USA) equipped with a 1536-slotted pin array. The plate was covered with metal lids with gas-exchange holes.
4; Incubate; 24 hours; Incubate at 37C, 5% CO2, 95% RH.
5; Dispense; 1 uL; Dispense Gly-Phe-7-amino-4-trifluoromethylcoumarin (GF-AFC, prepared at 125 uM in PBS) was added. The plate was covered with metal lids with gas-exchange holes.
6; Incubate; 30 min; Incubate at 37C, 5% CO2.
7; Detector; Fluorescence; Measure fluorescence with ViewLux microplate reader (PerkinElmer) equipped with 405/10 excitation and 540/25 emission filters.
8; Dispense; 3 uL; Dispense ONE-Glo ([…]) lucifase detection reagent was added to each well. Plates were covered with metal lids with gas-exchange holes.
9; Incubate; 15 min; Incubate at room temperature.
10; Detector; Luminescence; Measure luminescence with ViewLux microplate reader (PerkinElmer) equipped with clear filters.
NOTES (numbers refer to sequence above)
1; HEK-293-SNCA-luc were cultured and suspended in phenol-red free DMEM (4.5 g/L glucose, 25 mM HEPES, cat #21063 (Thermo)).
3; Compounds were added to the assay plate in an 11-point intra plate dose response, 1:3 titration in DMSO with a final concentration range of […]. Vehicle-only plates, with DMSO being pin-transferred to every well, were inserted at the beginning of screening runs to confirm expected assay performance. […]
10; Signals were analyzed, and dose-response curves were fit using the Hill equation. […]
Potency is read from the fitted curve at half-maximal effect.

Compound	Potency	activity change, negative = inhibition
Cc1nc(-c2ccc(C(F)(F)F)cc2)cc([C@H]2CN3CC[C@H]2C[C@@H]3CNC(=O)C2CCC2)n1		-32.3%
CCOC(=O)[C@H]1CN(C(=O)NC2CCCC2)[C@]2(C)C(=O)Nc3ccccc3[C@H]12		18.1% [at 25.6 µM]
CC(=Cc1csc(C)n1)[C@@H]1C[C@H]2O[C@]2(C)CCC[C@H](C)[C@@H](O)[C@@H](C)C(=O)C(C)(C)[C@@H](O)CC(=O)O1		-26.4%
CN(Cc1ccccc1)C[C@H]1CN2CC[C@H]1C[C@@H]2CNC(=O)Nc1ccsc1		-2.49% [at 87.6 µM]
CC[C@H]1C=CC=CC[C@@H](C)[C@H](O)[C@@](C)(O)C(=O)[C@@H](C)[C@H](O)[C@@H](C)C(=O)[C@@H](C)[C@H](O)[C@@H](C)C=CC(=O)O[C@@H]2[C@@H](C)[C@H](CC1)O[C@]1(CC[C@H](C)[C@H](C[C@@H](C)O)O1)[C@H]2C	1.71 µM (active)	
